Screens as filed in PubChem BioAssay.
Pf growth 48h – Primary qHTS for delayed death inhibitors of the malarial parasite plastid, 48 hour incubation | Potency, µM (doses to about 28.7 µM), most hits filed as inhibitors | P. falciparum luciferase growth in erythrocytes, 48 h | actives 5.9% (n = 310,000)
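In quantitative HTS format, infected erythrocytes bearing luciferase-reporter parasites were treated for a single generation at 37 C. Luminescence after adding detection reagent served as the growth measure.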
AMA1-RON2 inh – qHTS for Inhibitors of AMA1-RON; Towards Development of Antimalarial Drug Lead: Primary Screen; actives 0.2% (n = 360,000); Potency, µM (series often up to 58.2 µM), hits mostly inhibitors; AlphaScreen AMA1-biotinylated RON2 peptide binding; further: nearly all actives have a fitted effect of over 45% in size
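AMA1 (3D7) with his tag at 25 nM final met compounds first, then biotinylated RON2 peptide at 25 nM; detection used donor plus acceptor beads, 10 µg/mL apiece, read by AlphaScreen after 30 min at room temperature.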
HCV inh – qHTS Assay for Inhibitors of Hepatitis C Virus (HCV) | Huh7.5.1 HCVcc-Cre infection, luciferase reporter, 44 h | Potency, µM (titrated, usually from 41.8 µM), usual class: inhibitors | actives 3.4% (n = 340,000)
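Luciferase read-out (15 sec integration) after a 15 min room-temperature substrate step quantifies HCVcc-Cre infection. Cells, 1,000 per well, had compound added 4 h post-plating, then virus at ~0.5 moi, and were cultured 44 h.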
Pf growth 96h – Primary qHTS for delayed death inhibitors of the malarial parasite plastid, 96 hour incubation | P. falciparum luciferase reporter growth, 96 h | Potency, µM (highest dose often 28.7 µM), usual class: inhibitors | actives 6.9% (n = 320,000) | AID 504834, 2011
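Two parasite generations (96 h, 37 C, 5% CO2) of compound exposure in infected erythrocytes (0.05% parasitemia, 2% hematocrit). Luciferase-reporter P. falciparum; decreased luminescence indicates inhibited growth, aimed at apicoplast-acting delayed death.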
Of the large screens only hits and unclear results are named; the others gave an inactive call. Sampled rows, rich in hits. Any-hit rate of the full collection: about 11%. The call rests on the fitted dose curve; in most records, active means well fitted curve in the direction sought with a large enough effect; inconclusive means small, poorly fitted or top-dose-only effect, or another doubt; inactive means no such curve, though single readings can be large; an effect the other way counts as inactive or inconclusive.

COc1ccc(C=O)cc1CN1C(=O)c2ccccc2C1=O	Pf growth 48h inconclusive, Pf growth 96h 0.15µM
CCN1/C(=C/c2ccc3cc(C)ccc3[n+]2CC)Sc2cc(C)c(C)cc21	Pf growth 48h 2.1µM, HCV inh 1.1µM
COC1=CC(=O)[C@@]2([C@@H]1O)[C@@H](Cl)C[C@]13C(OC)=C(OC)C(=O)C[C@]21CCN3C	none (no result: Pf growth 48h, Pf growth 96h)
CCCCn1c(-c2csc3c2CCC(C)C3)n[nH]c1=S (stereo not given)	Pf growth 48h 0.93µM, HCV inh inconclusive
Cc1cc2nc(SCC(=O)N(C)C)c3c(c2cc1C)CCCC3	HCV inh inconclusive
c1ccc(CCC2CCCCN2Cc2cn[nH]c2-c2cc3ccccc3o2)nc1 (stereo not given)	Pf growth 48h inconclusive, Pf growth 96h inconclusive
CC(C)C(c1nnnn1C1CCCCC1)N1CCc2ccccc2C1 (stereo not given)	Pf growth 48h 15µM
COc1ccc(C(=O)NCC(=O)OCC(=O)Nc2ncc(Cl)cc2Cl)cc1[N+](=O)[O-]	Pf growth 96h inconclusive
CCC1=C(OC(=O)N(CC)CC)N2C(=O)OC(=NCC(=O)OC)[C@]2(Cc2ccccc2)[C@H]2C1=CC[C@H]1C(=O)N(C)C(=O)[C@H]12	Pf growth 48h inconclusive, Pf growth 96h inconclusive
Cc1[nH]c2ccccc2c1/C=N/NC(=O)CNC(=O)c1ccc2c(c1)OCCO2	none
COc1ccc(Nc2ncc(C(=O)N3CCC4(CC3)OCCO4)c3ccccc23)cc1	none
Clc1ccc(-c2nc3ncccn3c2Nc2ccc3c(c2)OCO3)cc1	Pf growth 48h 4.1µM, Pf growth 96h 4.1µM
CCCCCCn1c(=O)n2n(c1=O)[C@@H]1CN(S(=O)(=O)c3ccc(C)cc3)C[C@]1(O)[C@@H](OC(=O)Nc1c(C)noc1C)C2	none (no result: Pf growth 48h, HCV inh, Pf growth 96h)
Cc1cccc(C)c1OCC(=O)Nc1cc(Cl)ccc1-n1cncn1	Pf growth 48h 13.1µM, HCV inh inconclusive, Pf growth 96h 13.1µM
Cc1csc(=O)n1CCC(=O)N(C)Cc1c(F)cccc1Cl	none (no result: Pf growth 48h, Pf growth 96h)
CCOC(=O)c1nc(Nc2ccc(C(=O)O)cc2)c2ccccc2n1	none
Cc1ccc(NC(=O)c2ccc(-c3nn(C)c(=O)c4ccccc34)cc2)cc1	HCV inh 12.6µM, Pf growth 96h 10.4µM (no result: Pf growth 48h)
c1ccc(CN2CCN(c3nc(-c4ccccn4)nc4ccccc34)CC2)cc1	Pf growth 48h 1.7µM
COc1ccc(NC(=O)CN(C)CC(=O)Nc2sc3c(c2C#N)CCC3)cc1	Pf growth 48h inconclusive, Pf growth 96h 9.28µM
CC1(OC(=O)C2CCCC2)C(=O)C=C2C=C(c3ccsc3)N(C3CCCCC3)C=C2C1=O (stereo not given)	Pf growth 48h 11.7µM, Pf growth 96h inconclusive
S=C(NCCc1ccccc1)N/N=C/c1ccccc1Cl	none
COc1ccc(NCc2nnc(SCc3ccc(Cl)cc3)n2-c2ccccc2)cc1	AMA1-RON2 inh 20µM, HCV inh 8.9µM
CCC(C)(C)C1CCc2[nH]nc(C(=O)NCCN3CCOCC3)c2C1 (stereo not given)	Pf growth 48h inconclusive, Pf growth 96h inconclusive
CC1CN(C(=O)c2ccc(-c3cccc(C(F)(F)F)c3)o2)CC(C)O1 (stereo not given)	Pf growth 48h 13µM, HCV inh inconclusive, Pf growth 96h inconclusive
C=CCn1cnc2c(oc3ccccc32)c1=O	none
C=CCn1c(SCc2ccc(C#N)cc2)nnc1-c1ccc(C)cc1	Pf growth 48h inconclusive, Pf growth 96h 12µM
Cn1ccnc1-c1nnn(-c2ccc(Cl)c(Cl)c2)n1	HCV inh inconclusive (no result: Pf growth 48h, Pf growth 96h)
COc1cccc(-n2nnc3c(=O)n(CC(=O)OCc4ccccc4)cnc32)c1	Pf growth 96h 0.165µM
CCC(C)[C@H]1CN=C(N)N1CCCc1cc(OC)c(OC)c(OC)c1 (stereo not given in full)	Pf growth 48h 10.4µM, Pf growth 96h 13.1µM
C=Cc1ccc(Cn2c(C)c(C(=O)NCCC#N)sc2=O)cc1	none (no result: Pf growth 48h, HCV inh, Pf growth 96h)
C#CCOCCOCCOCCNc1nc(N2CCN(C(=O)CCCCCCCCCCNC(=O)[C@@H]([C@H](C)O)n3cc(C)nn3)CC2)nc(N2CCN(C(=O)CCCCCCCCCCNC(=O)[C@@H]([C@H](C)O)n3cc(C)nn3)CC2)n1	Pf growth 48h 0.104µM, Pf growth 96h 0.0738µM
Clc1cccc(Cl)c1NC1=NCCN1	Pf growth 96h 12µM (no result: AMA1-RON2 inh, HCV inh)
COc1ccc(-n2c(COc3ccc(C)cc3)n[nH]c2=S)cc1	Pf growth 96h 0.47µM
OCc1cn(-c2ccccc2)nc1-c1ccc(-c2nn(-c3ccccc3)cc2CO)cc1	none
CN(C)C(=O)c1ccc(Oc2ccc(C(=O)N(C)C)cc2)cc1	Pf growth 96h 1.85µM
Cc1cccn2c(=O)c3cc(C(=O)NC4CCCC4)c(=N)n(Cc4ccc(F)cc4)c3nc12	Pf growth 48h inconclusive, HCV inh 11µM, Pf growth 96h inconclusive
CN1CCN(c2ccc(S(=O)(=O)N3CCCCC3)cc2NC(=O)c2cccc([N+](=O)[O-])c2)CC1	HCV inh inconclusive
CC(C)c1[nH]nc2c1C(C(C)C)C(C#N)=C(N)O2 (stereo not given)	Pf growth 96h 7.4µM
O=C(O)C1=C[C@H](c2ccc(F)cc2)C[C@H](OCCCCO)O1	none
CC1=Nc2ccccc2/C1=C\c1nc(-c2ccccc2)oc1O	HCV inh inconclusive (no result: Pf growth 48h)
COc1ccc(-c2cc(C)no2)cc1S(=O)(=O)N1CCN(c2cccc(C)c2)C(C)C1 (stereo not given)	Pf growth 48h inconclusive, HCV inh 10µM, Pf growth 96h inconclusive
O=c1c(-c2ccccc2)c1-c1ccccc1	Pf growth 48h 6.7µM, Pf growth 96h 5.4µM (no result: AMA1-RON2 inh, HCV inh)
COc1ccc(C(=O)Nc2ccc(N3CCN(C(=O)c4ccccc4C)CC3)cc2)cc1	Pf growth 48h inconclusive, HCV inh 11µM, Pf growth 96h inconclusive
COc1cc(OC)cc(-c2cc3nc(C)cc(N4CCN(C(=O)c5ccco5)CC4)n3n2)c1	Pf growth 96h 1.9µM (no result: Pf growth 48h, AMA1-RON2 inh, HCV inh)
CCc1n(CC(O)COC2CCCCC2)c2ccccc2[n+]1C (stereo not given)	Pf growth 48h 2.6µM, Pf growth 96h inconclusive
COc1ccccc1Nc1nc(N)nc(CN2CCN(c3ccccc3)CC2)n1	HCV inh inconclusive (no result: Pf growth 96h)
COc1cccc(C(C(=O)Nc2ccc(F)cc2)N(C(=O)Cn2nnc3ccccc32)C2CC2)c1 (stereo not given)	Pf growth 48h inconclusive, Pf growth 96h 10µM
Cc1cc(Nc2ccccc2)nc(-c2ccccc2O)n1	HCV inh 0.63µM (no result: Pf growth 96h)
Cc1ccc(S(=O)(=O)N[C@H](C(=O)N2CCC(C(=O)N[C@@H](CCC(N)=O)C(=O)O)CC2)C(C)C)cc1	none
COc1ccc(C(CC(=O)N2CCCC2)c2c(O)cc(OC)cc2OC)cc1 (stereo not given)	none
Cc1nn(C)c(C)c1/C=C/C(=O)c1ccc(Cl)cc1Cl	Pf growth 48h inconclusive, HCV inh 7.9µM
NC(=O)C1CN(C(=O)c2nn(Cc3ccccc3)c(=O)c3ccccc23)c2ccccc2O1 (stereo not given)	Pf growth 48h inconclusive, Pf growth 96h inconclusive
O=C(/C=C/c1ccccc1)OCc1ccccc1	none (no result: AMA1-RON2 inh, HCV inh)
CC(=O)N1CCc2cc(S(=O)(=O)C(C)CC(=O)NCc3ccco3)ccc21 (stereo not given)	none (no result: Pf growth 48h, HCV inh, Pf growth 96h)
CCC(C)c1ccc(N(C(=O)c2ccco2)C(C(=O)NC2CCCC2)c2cccnc2)cc1 (stereo not given)	Pf growth 48h 1.85µM, HCV inh inconclusive
CCOC(=O)c1c(C)n(C)c2ccc(OCC(O)Cn3nc(C)cc3C)cc12 (stereo not given)	Pf growth 48h inconclusive, HCV inh inconclusive (no result: Pf growth 96h)
